The values below come from PubChem BioAssay (NCI).

About 83,000 compounds went through this panel and 20% of them were active in at least one assay; those are over-represented in the sample as a whole.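 Each cell line was grown in a 96-well plate and treated with one concentration of compound for 48 hours. Values below 10 were considered active.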 A number with no mark means an inactive call. Calls of active or inactive are those of the source.

The subject of this assay is MCF7 breast. The experiment in a line: NCI-60 one-dose screen, 48 h (100 = growth as untreated, 0 = no growth, -100 = all killed). As to conditions: 10 µM unless noted.
In the case of `Cc1ccc(-c2csc(NC(=O)CN3CCN(c4cc5c(cc4F)c(=O)c(C(=O)O)cn5C4CC4)CC3)n2)cc1`, the growth is 6.16% (active). The value for `O=C(Nc1ccc(-c2nc(N3CCOCC3)c3cccn3n2)cc1)Nc1cccnc1` was 4.54% (active); that for `CC(=O)OC[C@]12CCC(C)(C)C[C@H]1[C@@]1(O)[C@H](O)C[C@@H]3[C@@]4(C)CCCNC(C)(C)[C@@H]4CC[C@@]3(C)[C@]1(C)CC2` was 102%; that for `Cn1ccnc1C(=O)C(=O)Nc1ccc(CC(=O)Nc2ccccc2)cc1` was 92.1%. The same measure for `O=[N+]([O-])c1ccc(-c2nc(N3CCOCC3)c3c4c(sc3n2)CCCC4)cc1`: 73.1%; for `O=C1/C(=C\c2cn(-c3ccccc3)nc2-c2ccc(-c3cccs3)cc2)CCc2ccccc21`: 38.3%; for `Cc1ccc(-c2cc(-c3ccc(Cl)cc3)nc(NC(=O)c3cccnc3)n2)cc1`: 86.3%.

For the molecule `C[C@@H]1CCC[C@H]1CC(N)C(=O)O` (stereo not given in full), the growth is 91.7%. The same measure for `CSc1nnc(-c2cnn3c2NC(c2ccccc2)C3)n1-c1ccc(C(F)(F)F)cc1` (stereo not given): 26.9%. The value for `COc1ccccc1Nc1nc2c(s1)C1=CC[C@H]3[C@@H]4CC[C@H]([C@H](C)CCCC(C)C)[C@@]4(C)CC[C@@H]3[C@@]1(C)CC2` was 113%; that for `CCOC(=O)c1ccc2[nH]c(O)c(C(=Nc3ccc(N(C)C(=O)CN4CCN(C)CC4)cc3)c3ccccc3)c2c1` was -63.9% (active); that for `COc1ccc(-c2nnc(-c3ccc4c(c3)nc(-c3ccncc3)n4C3CCCCC3)o2)cc1` was 65.6%. The value for `CCCCCCC1(C)NCCO1` (stereo not given) was 99.7%; that for `O=C(CCCCCCN1CC(=O)N2[C@H](c3cc(Br)cs3)c3[nH]c4ccccc4c3C[C@H]2C1=O)NO` was 33.2%; that for `C=CCn1c(SCC(=O)Nc2ccc(C(=O)/C=C/c3cc4cc(OC)ccc4nc3Cl)cc2)nnc1-c1ccc(Br)cc1` was 29.6%. For `O=C(COc1ccc(-c2nc3ccccc3[nH]2)cc1)N=Nc1c(O)[nH]c2ccc(Cl)cc12`, the growth was 22.3%. The same measure for `Cc1cc(=O)[nH]c2c(C#N)cnn12`: 93.2%; for `O=C1Nc2ccc(I)cc2C1=O`: 71.5%.

On to `Fc1ccc(Nc2nc3nonc3nc2Nc2ccc(I)cc2)cc1`, for which the growth was 1.98% (active). For the molecule `CN1CCN(Cc2ccc3c(NNC(=O)c4ccccc4)nc4cc(F)ccc4n23)CC1`, the growth was 13.9%. On to `O=C(Nn1c2c(sc1=NCc1ccccc1)C(=O)c1ccccc1C2=O)c1cc2ccc1CCc1ccc(cc1)CC2`, for which the growth is 40%.

In the case of `Cc1cc2c(O)c(-c3cccc(Cl)c3)c3sc(=O)oc3c2cc1C`, the growth is 26.3%.

On to `CC12CCC3c4ccccc4CCC3(CO1)C2` (stereo not given), for which the growth was 97.1%. The same measure for `O=C(Cn1cc(CN2CCCCCC2)nn1)Nc1ccc2c(ccn2Cc2ccccc2)c1`: 90.2%; for `COc1cc(OC)cc(C2=C3CC[C@@H]4[C@H](CC[C@]5(C)C(=O)CC[C@@H]45)C3=CC3C(O)c4cccnc4N4C(=O)COC234)c1` (stereo not given in full): 103%. Turning to `O=C(Cn1c(-c2ccc([N+](=O)[O-])cc2)nc2ccccc21)NNC(=O)c1cccnc1`, the growth is 25.9%.

Take `CCNc1nc(-c2ccc(Cl)c(OC)c2)c(-c2ccnc(NCCCNS(=O)(=O)c3ccc(Cl)cc3)n2)s1`: the growth is 66.3%. The same measure for `COc1ccc2c(O)c(/C=C3\N=Nc4ccccc43)oc2c1C[C@@H]1CCNC[C@H]1F`: 18.3%; for `CC(C)(C)[Si](C)(C)O[C@H]1C(=O)C=CN2CC=C[C@@H]12`: 96.5% [100 µM]. On to `CN1CCN(Cc2ccc(NC(=O)c3cncc(C#Cc4cnc(N)c5ccccc45)c3)cc2C(F)(F)F)CC1`, for which the growth was -76.8% (active). The same measure for `CC(C)N1CN2C(=S)NC3C2N(C1)C(=S)N3C` (stereo not given): 93%; for `COc1ccc(C(=O)Nc2cccc(C3CC(=O)c4c(cc(OC)c(OC)c4OC)O3)c2)cc1` (stereo not given): 15.2%.

With `O=c1oc2ccc([N+](=O)[O-])cc2cc1Br`, the growth is 97.7%. The same measure for `CCOC(=O)c1cc2c(=O)oc3ccccc3c2oc1=O`: 99.8%; for `Clc1ccc(Sc2cnc(-c3ccccc3)o2)cc1`: 96.1%; for `CN(C)c1ccc(/C=C/C(=O)c2ccc(-n3cc(CN4CCN(c5cc6c(cc5F)c(=O)c(C(=O)O)cn6C5CC5)CC4)nn3)cc2)cc1`: 24.2%. Regarding `Oc1ccc(CCn2c(O)c(/C=C3\CN=c4ccccc4=N3)sc2=S)cc1`, the growth is 16.7%.

In the case of `COC1C[C@H](O[C@@H]2C[C@H](O[C@@H]3C[C@H](O[C@@H]4C(=O)c5c(cc6cc(O[C@H]7C[C@@H](O[C@H]8C[C@@H](O)[C@H](O)C(C)O8)[C@H](O)C(C)O7)c(C)c(O)c6c5O)C[C@H]4C(OC)C(=O)[C@@H](O)[C@@H](C)O)OC(C)[C@H]3O)OC(C)[C@@H]2O)OC(C)[C@@H]1O` (stereo not given in full), the growth was 4.52% (active). Turning to `C[C@H](NC(=O)[C@@H](C)N)[C@H](Oc1ccc2c(cnn2-c2ccc(F)cc2)c1)c1ccc2c(c1)OCCO2`, the growth was 46.4%.

Regarding `CCc1ccc(Oc2cn[nH]c2-c2ccc(OCCc3ccc(F)cc3)cc2O)cc1`, the growth is 85.3%.
